Here are results for four compounds from PubChem BioAssay AID1494158 (National Center for Advancing Translational Sciences (NCATS), 2020).

Inconclusive results are not listed. Calls of active or inactive are those of the source. Calls follow the shape of the full dose curve.

The experiment can be described thus: VSV-G qHTS counterscreen for inhibitors of SARS-S pseudo-typed particle cell entry. Conditions: VSV-G pseudotyped particle entry counterscreen, luciferase; series mostly up to 57.1 µM. Background: In qHTS, concentration-response curves come from the screen itself.
In the case of `N=C(N)c1ccc(OCCCCCOc2ccc(C(=N)N)cc2)cc1`, the Potency was 21500 nM (active). Turning to `COc1cccc2c1C(=O)c1c(O)c3c(c(O)c1C2=O)C[C@@](O)(C(=O)CO)CC3OC1CC(N2CCOC(OC)C2)C(O)C(C)O1` (some centres undefined), the Potency is 108 nM (active). In the case of `COc1cc2c(cc1Cc1cccc(Cl)c1F)c(=O)c(C(=O)O)cn2[C@H](CO)C(C)C` it was 215 nM (active).

Regarding `COc1cc([C@@H]2c3cc4c(cc3C(O[C@@H]3O[C@@H]5CO[C@@H](c6cccs6)OC5[C@H](O)[C@H]3O)C3COC(=O)[C@@H]32)OCO4)cc(OC)c1O` (some centres undefined), the Potency was 857 nM (active).
